From PubChem BioAssay (NCI) come the findings set out here.

SMILES strings stand for the structures. About 83,000 compounds went through this panel and 20% of them were active in at least one assay; those are over-represented in the sample as a whole.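 Note: values are percent growth. 100 is the growth of untreated cells, values between 100 and 0 indicate rising inhibition; between -100 and 0 indicates cell death.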 The source made the active and inactive calls. Rule for the calls: active = growth percent below 10; inactive = the rest.

This assay deals with HL-60(TB) leukemia. Kind of assay: NCI-60 one-dose screen, 48 h (100 = growth as untreated, 0 = no growth, -100 = all killed). Conditions: 10 µM unless noted.
On to `COc1ccc(-c2nn(-c3ccc(NC(=O)Nc4cc(C(F)(F)F)cc(C(F)(F)F)c4)cc3)cc2-c2ccncc2)cc1Cl`, for which the growth was 4.01% (active).

As for `C=CCN1C=CC(=O)[C@H](O[Si](C)(C)C(C)(C)C)[C@@H]1/C=C/c1ccccc1`, the growth is -33.3% [100 µM] (active).

Consider `O=C(Nc1cccc(C(=O)N2CCc3ccc(Cl)cc32)c1)c1ccco1`, for which the growth is 1.39% (active).

Turning to `COc1cc(C(=O)CCCl)ccc1O`, the growth was 95.8% (inactive).

For the molecule `CCCCCCCCCc1cc(CN2CCCCC2)c(O)c(CN2CCCCC2)c1`, the growth was 60.7% (inactive).

Consider `COc1ccc(C(O)c2cc3c(N)c(C(=O)Nc4cccc(Br)c4)sc3nc2C)cc1` (stereo not given), for which the growth was -5.69% (active).

Consider `CCN(CC)CCOC(=O)c1ccc(N=Nc2ccc(O)c(OC)c2)cc1`, for which the growth was 97.5% (inactive).

With `CC(=O)OCCCCCNc1ccccc1`, the growth was 76.3% (inactive).

Turning to `C#CCOc1ccc2nc(CCl)c(Cl)c(Nc3cccc(C(F)(F)F)c3)c2c1`, the growth was 56.1% (inactive).

For `CO[C@H]1C[C@@H]2CC[C@@H](C)[C@@](O)(O2)C(=O)C(=O)N2CCCC[C@H]2C(=O)O[C@H]([C@H](C)C[C@@H]2CC[C@@H](OC(=O)C(C)(CO)CO)[C@H](OC)C2)CC(=O)[C@H](C)/C=C(\C)[C@@H](O)[C@@H](OC)C(=O)[C@H](C)C[C@H](C)\C=C/C=C/C=C/1C`, the growth is -11.9% (active).

Consider `O=C(/C=C/C12c3ccccc3C(c3ccccc31)C1C(=O)NC(=O)C12)c1ccc(Cl)cc1Cl` (stereo not given), for which the growth was -8.27% (active).

On to `NC(=S)N/N=C(/CCN1CCCC1)CC(C1=C(O)C2=CCCCC2OC1=O)c1ccccc1` (stereo not given), for which the growth is 72.9% (inactive).

Regarding `COc1cccc(/C=C2\Oc3cc(OCCN4CCCC4)ccc3C2=O)c1`, the growth was 99.6% (inactive).

For `C[C@@H](C(=O)O)c1ccc2c3cc(Cl)ccc3n(Cc3cc(=O)oc4ccc(Cl)cc34)c2c1`, the growth was 89.9% (inactive).

Regarding `O=C(O)CN1C(=O)CCC1=O`, the growth was 134% (inactive).

On to `N=C(N)c1ccc(OCCCCCCCCCCOc2ccc(C(=N)N)cc2)cc1`, for which the growth is -70.1% (active).

With `Cc1cc2c(-c3nc4ccccn4c3NC3CCCCC3)c(O)c(O)cc2c(O)c1-c1c(C)cc2c(-c3nc4ccccn4c3NC3CCCCC3)c(O)c(O)cc2c1O`, the growth was 29.1% (inactive).

On to `COc1cc2c(c3c1c(=O)c1cccc(F)c1n3C)C=CC(C)(C)O2`, for which the growth was 100% (inactive).

Take `O=C(CCc1nnc2sc(-c3cc(O)c(O)c(O)c3)nn12)c1nc2ccccc2[nH]1`: the growth is 100% (inactive).

As for `O=c1[nH]c(=S)c2c(n1CCCO)CCC2`, the growth was 95.6% (inactive).

Consider `CC1=C(C)C(=O)C(Nc2cccc(C(=O)OC(C)(C)C)c2)=C(Br)C1=O`, for which the growth was 54.9% (inactive).

For the molecule `O=C(CN1CCCCC1)Nc1ccc2oc(=O)ccc2c1`, the growth was 78.1% (inactive).

For `COc1ccc(-c2[nH]c3ccccc3c2C=C(C#N)C#N)cc1`, the growth was -48.9% (active).

`COc1cc(C2=NN(C(C)=O)C(c3cc(OC)c(OC)c(OC)c3)C2)ccc1O` (stereo not given): the growth was -37.6% (active).

In the case of `COC(=O)c1nc(-c2ccccc2)oc1S(=O)(=O)N1CCN(c2ccc(OC)cc2)CC1`, the growth is 21.8% (inactive).

On to `COc1ccc(-c2cc(-c3ccccc3)nc(SCCCC(=O)NO)n2)cc1OC`, for which the growth was -12.2% (active).

As to `Nc1ccccc1-c1ccn[nH]1`, the growth is 95.6% (inactive).

Regarding `CNC(=O)c1cc(Oc2ccc3c(c2)sc2nc(-c4ccc(NC(=O)[C@@H](NC(=O)OC)C(C)C)cc4)cn23)ccn1`, the growth was 51.1% (inactive).

For `O=C(Nc1cccc(Cn2c(=O)[nH]c3ccc(Oc4ncccn4)cc3c2=O)c1)c1cccc(Cl)c1`, the growth was 54.1% (inactive).

With `COc1ccc(NC(=S)N/N=C/c2ccccc2SSCCC(=O)OC[C@H]2O[C@H](O)[C@H](O)[C@@H](O)[C@@H]2O)cc1`, the growth is 75.1% (inactive).

`COc1cc(/C=C/c2cc(/C=C/c3ccc(O)c(OC)c3)n(C(=O)Nc3ccc(F)cc3)n2)ccc1O`: the growth was -21.4% (active).

Regarding `COc1ccc(Cn2nc(-c3cc(OC)c(OC)c(OC)c3)c3c2CCc2cnoc2-3)cc1OC`, the growth was 16.3% (inactive).

For the molecule `O=C(Nc1cccc(Br)c1)Oc1cccc2cccnc12`, the growth is 4% [100 µM] (active).

For the molecule `COc1ccc(NC(=O)CSc2nc3ccccc3c(=O)n2-c2ccccc2C(F)(F)F)c(OC)c1OC`, the growth was 103% (inactive).

With `CC12OC(CC(O)C1O)n1c3ccccc3c3c4c(c5c6ccccc6n2c5c31)C(=O)N(CCN1CCCC1)C4=O` (stereo not given), the growth is 18.3% (inactive).

For `CCSc1oc(-c2ccccc2)nc1[P+](c1ccccc1)(c1ccccc1)c1ccccc1`, the growth was -35.1% (active).

Take `Cc1ccc(N)cc1F`: the growth was 120% (inactive).

Take `C=C1C(=O)O[C@H]2[C@H]1CC/C(COC(=O)C(=O)c1c[nH]c3ccc(Cl)cc13)=C\CC[C@@]1(C)O[C@@H]21`: the growth was -44.6% (active).

Consider `COc1ccc(S(=O)(=O)Nc2c(/C=C\c3cc(OC)c(OC)c(OC)c3)ccc(OC)c2O)cc1`, for which the growth was -42.3% (active).

Take `N#Cc1c(-c2ccccc2)cc(-c2ccccc2)n(CC(=O)NO)c1=O`: the growth was -56.3% (active).
